Bioassay records from PubChem.
ERp5 block: blocks human ERp5 reductase activity on insulin. Q15084. ERp5 insulin aggregation, absorbance 650 nm, 90 min. inhibition, % at 9.99 µM. 0.05% of 350,000 active. AID 651711;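 active = mean replicate inhibition above about 25%, with every replicate also reaching it, limit read from the data, passing the limit was not always enough; inconclusive = only one of those two criteria met; inactive = neither criterion met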
ERAP1 inh: inhibitors of human ERAP1 aminopeptidase; 0.15% of 340,000 active; recombinant ERAP1, Leu-AMC fluorescence, 60 min; Q9NZ08; inhibition, % at 10.7 µM;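 active = mean replicate inhibition of at least 30%, or all replicates individually reaching that 30% level; inactive = mean below 30% and not every replicate reaching it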;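 note: 0% = neutral control wells and 100% = L-leucinethiol positive control wells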
DENV2 CPE rescue: DENV2-induced cell death inhibition; DENV2-infected cells, cytopathic effect rescue, plate reader; CPE inhibition, % at 9.99 µM; 1.7% of 350,000 active; AID 651640; in the data active = CPE inhibition above about 20%, passing the limit was not always enough; inconclusive = no clear call, values can overlap the other calls; tested in BHK-21 cells;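 note: 0% = median of neutral control wells and 100% = median of positive control wells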
AF4-AF9 inh: MLL-AF4/AF9 protein interaction inhibition. 0.47% of 350,000 active. P42568. AlphaScreen, biotin-AF4 peptide binding to FLAG-AF9. inhibition, % at 10 µM;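 active = every replicate reaching a set inhibition limit, whatever the replicate mean, cut at about 25% in these data; inconclusive = mean inhibition reaches that limit but some replicates miss it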;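 note: 0% = plate neutral control median and 100% = total signal loss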
PDI turbidity: inhibitors of human protein disulfide isomerase | P07237 | PDI insulin aggregation turbidity, A650, 90 min | inhibition, % at 10 µM | 0.052% of 350,000 active;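 active = mean inhibition across replicates of 30% or more, whatever share of single replicates reach that level; inconclusive = mean inhibition below 30% while every single replicate reaches 30%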
Target sequence (P07237 whole entry, looked up): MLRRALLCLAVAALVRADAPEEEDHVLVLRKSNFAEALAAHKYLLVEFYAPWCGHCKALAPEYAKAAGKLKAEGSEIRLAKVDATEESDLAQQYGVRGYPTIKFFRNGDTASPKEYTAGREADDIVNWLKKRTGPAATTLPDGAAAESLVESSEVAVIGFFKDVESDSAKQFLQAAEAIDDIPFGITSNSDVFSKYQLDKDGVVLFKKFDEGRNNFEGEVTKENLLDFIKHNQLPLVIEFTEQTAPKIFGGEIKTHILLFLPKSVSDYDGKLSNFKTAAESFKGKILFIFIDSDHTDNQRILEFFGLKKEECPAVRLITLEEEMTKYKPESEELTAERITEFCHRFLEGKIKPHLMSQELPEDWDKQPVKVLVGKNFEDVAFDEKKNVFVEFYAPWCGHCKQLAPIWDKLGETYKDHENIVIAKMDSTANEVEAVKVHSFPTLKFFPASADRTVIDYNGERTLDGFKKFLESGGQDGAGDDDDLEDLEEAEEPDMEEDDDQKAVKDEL
* = called active by the depositor; ? = inconclusive; . = not tested or not shown; ! = not active in a repeat. Most compounds without a hit are left out; they make up all but 1.8% or so of the library.

SMILES | ERp5 block | ERAP1 inh | DENV2 CPE rescue | AF4-AF9 inh | PDI turbidity
Cc1ccc(S(=O)(=O)N(Cc2ccccc2)Cc2ccco2)cc1 | . | . | . | . | -0.2
C/C(=N\OCC(=O)Nc1ccc(OC(F)(F)F)cc1)c1ccc2c(c1)OCCO2 | 6.5 | -1.2 | 107.8* | 1.1 | 2.1
Cc1noc(C)c1NC(=O)Nc1ccc2c(c1)CC(=O)N([C@@H](C)CO)C[C@H](C)[C@@H](CN(C)C(=O)Nc1ccccc1)O2 | 0.4 | 1.3 | 83.0* | -2.0 | .
CC1CCN(C(=O)c2ccc(CNc3c(N4CCCC4)c(=O)c3=O)cc2)CC1 | 1.2 | . | -5.5 | 8.3 | -3.8
CC(C)NC(=O)N(C)C[C@@H]1OCCCC[C@H](C)Oc2ccc(NS(=O)(=O)c3ccccc3)cc2C(=O)N([C@@H](C)CO)C[C@@H]1C | 5.1 | -0.5 | 19.9 | 0.7 | .
CCCCCCn1cc(C(=O)O)c(=O)c2cc(F)c(N3CCN(C)CC3)cc21 | . | . | . | . | 2.0
Cc1ccc(S(=O)(=O)N[C@H]2CC[C@H](CCNC(=O)CN3CCOCC3)O[C@@H]2CO)cc1 | 1.7 | 0.0 | 3.9 | 0.3 | .
CC(=O)NCCCC[C@@H]1NC(=O)[C@@H]2C[C@H](C(=O)NCc3ccc(F)cc3)[C@H](c3ccc(O)cc3)N2C1=O | -0.4 | -2.0 | 20.1* | -1.1 | .
C[C@H](CO)N1C[C@H](C)[C@@H](CN(C)C(=O)Nc2ccccc2)Oc2c(NC(=O)NC3CCCCC3)cccc2C1=O | 0.1 | -6.2 | 63.5* | -2.7 | 6.1
O=C1[C@@H](c2ccccc2)CC[C@@H]2C=CC[C@H]3CCN1[C@@H]32 | 30.8* | -2.7 | -2.6 | -1.0 | .
O=C(Nc1nnc(C2CC2)s1)c1cc(S(=O)(=O)N2CCCCC2)ccc1N1CCOCC1 | 9.8 | . | -0.7 | -7.4 | 1.9
C[C@H](CO)N1C[C@H](C)[C@H](CN(C)Cc2ccccc2C(F)(F)F)OCc2ccccc2-c2c(n(C)c3ccccc23)C1=O | 3.4 | -3.5 | 26.4* | -4.3 | .
C[C@@H]1CN([C@H](C)CO)C(=O)c2cccc(N(C)C)c2O[C@H]1CN(C)C(=O)NC1CCCCC1 | 5.8 | -1.2 | -7.0 | -0.3 | .
CCOC(=O)[C@]12CCC=C1N(Cc1ccc3c(c1)OCO3)C(=O)[C@H](CC(=O)NCCCCc1ccccc1)C2 | -3.7 | 0.5 | -0.1 | 1.7 | .
COCC(=O)Nc1ccc2c(c1)C(=O)N(C)[C@@H]1CC[C@@H](CC(=O)NCc3ccccc3)O[C@@H]1CO2 | -2.8 | 2.5 | 1.3 | 0.8 | .
C[C@H]1CN([C@@H](C)CO)C(=O)c2cccc(NC(=O)c3ccncc3)c2O[C@H]1CN(C)Cc1ccc(C(=O)Nc2ccccc2N)cc1 | 2.7 | -1.7 | 43.8* | -17.0 | .
COc1ccc(Cl)cc1NC(=O)CN(C)C(=O)C1COc2ccccc2O1 (stereo unspecified) | -5.7 | -3.1 | 73.5* | -4.5 | -4.4
Cc1[nH]c2ccccc2c1C(=O)CN1C(=O)C(=O)N(Cc2ccco2)C1=O | 1.7 | 32.6* | -0.3 | -0.8 | -3.7
O=C(Nc1ccc(F)cc1)C(c1cccc(F)c1)N1CCN(C(=O)c2ccco2)CC1 (stereo unspecified) | -1.4 | 1.3 | 47.2* | . | .
C[C@@H]1CN([C@H](C)CO)C(=O)Cc2cc(NC(=O)Cn3cnnn3)ccc2O[C@H]1CN(C)C(=O)Nc1cccc2ccccc12 | . | . | -1.8 | . | .
C[C@@H]1CN([C@@H](C)CO)C(=O)c2cc(C#CC3CCCC3)cnc2O[C@@H]1CN(C)C(=O)C1CCC1 | 1.1 | 2.5 | -4.2 | -4.0 | .
C[C@H](NC(=O)[C@H]1[C@H](CO)[C@H]2Cn3c(ccc(-c4cccnc4)c3=O)[C@@H]1N2C)c1ccccc1 | 1.5 | -1.2 | 3.8 | 0.1 | .
C[C@@H]1CN([C@@H](C)CO)C(=O)c2cc(NS(=O)(=O)c3cccs3)ccc2O[C@@H](C)CCCCO[C@H]1CN(C)Cc1ccccc1 | -7.1 | 0.7 | 41.9* | 2.5 | .
CC(Oc1ccccc1Cl)C(=O)N1CCOCC1 (stereo unspecified) | 2.9 | -2.1 | 107.2* | 4.6 | -0.9
C[C@@H]1CCCCO[C@@H](CN(C)C(=O)Cc2ccccc2)[C@H](C)CN([C@H](C)CO)C(=O)c2cc(NS(=O)(=O)c3cccs3)ccc2O1 | -3.3 | 0.1 | 61.2* | 1.3 | .
SMILES | ERp5 block | ERAP1 inh | DENV2 CPE rescue | AF4-AF9 inh | PDI turbidity
Cc1cccc(-c2ccc([C@H]3[C@H](CO)N4C(=O)CN(C(=O)CN5CCOCC5)C[C@@H]34)cc2)c1 | 0.7 | -1.8 | 1.3 | -2.4 | .
C[C@@H]1CN([C@@H](C)CO)C(=O)Cc2cc(NC(=O)Nc3cccc4ccccc34)ccc2O[C@@H]1CN(C)S(C)(=O)=O | -0.1 | 3.0 | 65.7*! | 2.2 | 1.6
CCN1[C@@H]2c3ccc(-c4cccc(F)c4)c(=O)n3C[C@@H]2[C@@H](CO)[C@@H]1C(=O)N[C@@H](C)c1ccccc1 | 3.9 | 1.2 | 5.4 | 1.2 | .
COc1ccc(NC(=S)NCCCN2CCOCC2)cc1 | . | 0.0 | -7.3 | -0.2 | -7.3
CC(C)c1cc(-c2cc(C(=O)NCc3ccccc3)on2)nc(NC2CCCC2)n1 | -1.4 | -3.1 | 22.0* | 1.0 | -2.0
N#Cc1ccccc1OCC(=O)OCC(=O)c1ccc2c(c1)NC(=O)CO2 | -0.3 | 35.7* | . | . | -3.9
COc1ccccc1CN(C)C[C@@H]1OCc2ccccc2-c2c(n(C)c3ccccc23)C(=O)N([C@@H](C)CO)C[C@H]1C | -4.6 | -0.4 | -3.5 | 9.8 | .
Cc1ccc(-c2ccc(C3[C@@H]4CN(S(=O)(=O)c5ccc(C)cc5)C[C@H]3N4)cc2)cc1 (stereo partly specified) | -3.4 | -1.4 | -20.5 | -2.2 | .
C[C@H]1CN([C@@H](C)CO)C(=O)c2cccc(NS(=O)(=O)c3ccccc3)c2O[C@H]1CN(C)Cc1ccc(C(=O)O)cc1 | -3.9 | -1.6 | -1.0 | -0.6 | .
COc1ccc2c3c([nH]c2c1)[C@@H](CO)N(C)CC31CN(S(=O)(=O)c2cccc(F)c2)C1 | . | . | -16.4 | -0.8 | .
COc1cccc(OCc2cc(C(=O)N(C)CCC3CCCCO3)no2)c1 (stereo unspecified) | -7.0 | -2.6 | 39.3* | -12.4 | -0.8
CCC(C)N1C(=O)S/C(=C/c2ccc(N3CCOCC3)cc2C)C1=O (stereo unspecified) | 2.4 | 7.2 | 4.4 | 26.3* | 2.8
COc1ccc(Br)c2oc(SC)cc(=O)c12 | -2.7 | . | 81.9* | 1.0 | -1.9
C[C@@H]1CN([C@H](C)CO)S(=O)(=O)c2ccc(C3=CCCC3)cc2O[C@@H]1CN(C)C(=O)c1ccncc1 | -0.1 | 1.4 | -2.0 | -0.7 | .
CN(C)C(=O)c1ccc(-c2ccc([C@H]3[C@@H](C#N)N(C(=O)C4CCCC4)[C@H]3CO)cc2)cc1 | 0.7 | 1.9 | 21.5* | 6.9 | .
CCC(=O)Nc1ccc2c(c1)OC[C@@H](C)N(C(C)=O)C[C@H](C)[C@@H](OC)CN(C)C2=O | -1.2 | -0.6 | -6.2 | -0.5 | .
